MsrA inh = inhibitors of bovine MsrA. purified bovine MsrA, absorbance read-out. actives 0.75% (n = 360,000). AID 651718. inhibition, % at 15.5 µM;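 also: 0% = vehicle wells with enzyme and 100% = reference inhibitor wells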
GC-B act = GC-B (human) receptor activation | HEK293-GC-B cells, CNP EC30, cGMP TR-FRET; 0% at EC30 CNP, 100% saturating CNP | actives 0.11% (n = 370,000) | P20594 | activation, % at 10 µM;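 active = activation at 10 µM reaching about 35% in either raw or pattern-adjusted values, limit read from the data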
GC-A act = GC-A (human) enzyme activation; activation, % at 10 µM; HEK293 GC-A cells, cGMP TR-FRET, EC30 ANP; 0% at EC30 ANP, 100% saturating ANP; actives 0.14% (n = 370,000); P16066; AID 1671463; in the data active = activation above about 40%
bovine MsrA act = activators of bovine methionine sulfoxide reductase A. activation, % at 10.6 µM. actives 0.3% (n = 360,000). purified bovine MsrA, absorbance read-out; in the data active = activation above about 7.5%;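 also: 0% = vehicle and 100% = reference activator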
MsrA conf = confirmation of bovine MsrA inhibitors; shares compounds with MsrA inh; purified bovine MsrA, absorbance read-out; actives 41% (n = 2,300); inhibition, % at 15.5 µM;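 also: coupled to thioredoxin reductase with NADPH and selenocystamine and DMSO as substrate; 0% = vehicle only and 100% = full effect of reference inhibitor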
Starred values were filed as active, the others as inactive; nt = no result shown. A selection: hits, their analogues and other compounds. The true share with any hit is near 1.2%. Rule as the data show it, unless noted: active = inhibition above about 4.5%; inactive = the rest.

SMILES	MsrA inh	GC-B act	GC-A act	bovine MsrA act	MsrA conf
COc1ccc(-c2cc(C(=O)NN=Cc3ccc(-c4ccccc4)cc3)[nH]n2)cc1	nt	-0.8	-4.4	nt	nt
CCN1CCCC1CNC(=O)Cn1nc(C)n2c(cc3cc(F)ccc32)c1=O (configuration not stated)	25.0*	-3.2	4.5	-7.9	0.4
COc1cc(/C=N/NC(=O)c2cccc(NC(=O)c3ccccc3C)c2)ccc1O	1.1	1.9	1.6	-1.0	nt
CCCCOc1ccc(C(=O)n2ccc3ccc(-c4ccc5ccn(Cc6ccccc6)c5c4)cc32)cc1	nt	-30.2	-6.8	nt	nt
CC(=O)OCCC(CC(C)C)NC(=O)[C@H](CC(C)C)NC(=O)OCc1ccccc1 (some centres not stated)	nt	-3.7	-1.0	nt	nt
CC1(C)CC(=O)c2sc(NC(=O)CN3C(=O)CCC3=O)nc2C1	5.0*	1.7	5.8	-0.3	1.9
O=[N+]([O-])c1ccc(Sc2ncccn2)c([N+](=O)[O-])c1	1.0	-0.3	6.3	-1.6	nt
CCN(CC)c1ccc(/C=N/Nc2nc3ccccc3[nH]2)cc1	1.6	-6.3	-4.9	-3.6	nt
O=C(N/N=C/c1ccc(O)c(O)c1)N/N=C/c1ccc(O)c(O)c1	5.7*	-4.1	-2.3	-10.1	2.9
CN(C)S(=O)(=O)c1ccc2nc(NC(=O)c3cccnc3)sc2c1	4.1	-5.7	-2.9	-2.9	nt
Cc1ccc(N(C)S(=O)(=O)c2cccc(C(=O)Oc3ccc4c(C)cc(=O)oc4c3)c2)cc1	4.8*	3.7	-0.6	-2.0	1.9
COc1cccc(/C=N/Nc2nc3ccccc3[nH]2)c1O	5.9*	-1.4	-6.8	-0.6	5.2*
N#Cc1ccc(C(=O)N/N=C/c2cn(CC(=O)O)c3ccccc23)c(F)c1	6.8*	-2.0	-1.7	-6.0	2.8
Oc1ccc(/C=N/Nc2ncc(Br)cn2)c(O)c1	6.0*	-25.0	-35.5	-3.9	5.2*
O=C(C1CCCN1S(=O)(=O)c1cccc2ccccc12)N1CCN(c2ccccc2)CC1 (configuration not stated)	nt	-0.8	-2.1	nt	nt
COc1ccc(CNC(=O)O[C@H]2CC[C@@]34CCCN3C(=O)CCC[C@H]4[C@H]2C)cc1OC	nt	-2.4	-0.2	nt	nt
CCOC(=O)Nc1cc(=O)c([N+](=O)[O-])c(N)[nH]1	2.3	0.1	1.3	nt	nt
COc1ccc(/C=C2\SC(=O)N(CCn3cnnn3)C2=O)cc1	6.3*	1.5	3.6	-5.7	4.5
O=Cc1cn(-c2ccccc2)nc1-c1ccccc1	14.0*	0.4	2.9	0.8	11.4*
Cc1nc2c(=O)n(C)c(=O)n(C)c2nc1Cl	4.7*	-5.4	5.7	0.8	2.0
CCOC(=O)C1=CCC(c2ccc([N+](=O)[O-])cc2)N(S(=O)(=O)c2ccc(C)cc2)C1 (configuration not stated)	-0.1	-2.1	-0.7	nt	nt
CN(C)S(=O)(=O)c1ccc2nc(NC(=O)c3cccs3)sc2c1	6.2*	-4.5	-8.5	-2.8	5.4*
O=C(Nc1nc(Cc2ccccc2)c(Cc2ccccc2)n1Cc1ccccc1)c1ccccc1	nt	-2.6	2.3	nt	nt
COC1C(O)CCC2(CO2)C1C1(C)OC1CC=C(C)C (configuration not stated)	0.2	2.1	4.0	nt	nt
O=C1c2ccccc2C(=O)C1c1ccc(Br)cc1	0.2	-1.7	0.1	0.4	nt
SMILES	MsrA inh	GC-B act	GC-A act	bovine MsrA act	MsrA conf
CN1CCc2c(sc3c2C(=O)NC(c2cn(Cc4ccccc4)c4ccccc24)N3)C1 (configuration not stated)	5.5*	-0.4	18.8	-8.4	0.3
O=C(NC1CCCC1)C1(C(=O)C2CC2)CC(c2ccccc2C(F)(F)F)=NO1 (configuration not stated)	nt	-3.9	2.1	nt	nt
CCOC(=O)Cn1cc(/C=N/NC(=O)c2ccc(C#N)cc2F)c2ccccc21	6.2*	10.8	11.5	-3.9	3.6
N#CCC[C@@H]1CC[C@]2(CCCN(C(=O)c3ccno3)C2)O1	nt	1.8	-0.1	nt	nt
O=C(CSc1nc2ccccc2[nH]1)NN=Cc1ccccc1C(=O)O	nt	1.6	2.2	nt	nt
Nc1ccc2nc(-c3cc(Cl)c(N)c(Cl)c3)[nH]c2c1	4.8*	-3.8	0.5	-10.5	5.6*
CCCCCNc1nc(NCCCO)c(C#N)c2c1CN(C)CC2	5.0*	14.6	8.5	-3.4	1.1

Bioassay records as filed in PubChem.
